Assay results as given in PubChem BioAssay (NCATS).
Values without a mark were called inactive. Results filed as inconclusive are left out. Where a call stands in place of a potency, no number is given. Active and inactive are the calls of the source. Unless noted, calls follow the shape of the dose curve; as a rule, active = well fitted curve in the direction sought with a large enough effect; inconclusive = small, poorly fitted or top-dose-only effect, or another doubt; inactive = no such curve, though single readings can be large; an effect the other way counts as inactive or inconclusive.

Experiments:
[1] = molecular target: Lysosomal acid glucosylceramidase (Homo sapiens) (UniProt P04062); experiment: Glucocerebrosidase-p2 (AID 348; in the data active = potency below about 10 µM; also: potency is read from the fitted curve at half-maximal effect); conditions: purified GBA, blue fluorogenic substrate, 40 min
Sequence of Lysosomal acid glucosylceramidase (Homo sapiens) (P04062 whole entry, looked up): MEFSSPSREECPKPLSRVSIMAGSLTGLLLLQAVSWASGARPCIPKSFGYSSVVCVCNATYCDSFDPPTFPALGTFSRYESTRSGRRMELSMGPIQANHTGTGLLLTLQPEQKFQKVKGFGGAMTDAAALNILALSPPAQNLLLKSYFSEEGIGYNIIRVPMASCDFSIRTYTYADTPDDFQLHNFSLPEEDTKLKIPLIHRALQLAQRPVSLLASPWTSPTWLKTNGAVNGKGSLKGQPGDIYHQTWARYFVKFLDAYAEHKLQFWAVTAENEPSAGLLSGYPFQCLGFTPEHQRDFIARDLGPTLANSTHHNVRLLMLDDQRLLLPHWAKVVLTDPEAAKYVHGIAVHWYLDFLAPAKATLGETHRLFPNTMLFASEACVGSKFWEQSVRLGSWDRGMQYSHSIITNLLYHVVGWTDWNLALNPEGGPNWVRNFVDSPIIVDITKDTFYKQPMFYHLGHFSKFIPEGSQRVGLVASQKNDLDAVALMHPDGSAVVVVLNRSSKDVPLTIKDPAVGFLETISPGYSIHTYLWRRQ
In short: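 Compounds titrated from 0.6 nM upwards against 0.2 nM enzyme in pH 5.9 citric acid/KH2PO4, taurocholate, tween-20; blue fluorogenic substrate 80 uM, 40 min room temperature, stopped and read Ex 365/Em 440 for AC50.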

[2] = AP1 Signaling Pathway (AID 357; active = well fitted curve in either direction with a large enough effect, not every such curve was filed as active;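 also: ME-180 reporter cells stimulated with EGF at its EC50 level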); conditions: ME-180 AP-1-bla reporter, EGF-induced, beta-lactamase ratio, 5 h; at 7.69 µM (top of the series) unless noted
In short: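 Titration-series screen for positive or negative modulators of EC50 EGF-induced signaling in ME-180 cells carrying an AP-1-driven beta-lactamase reporter. After 5 hours at 37 degrees Celsius, CCF4 460nm/530nm emission ratio gave %Activity; AC50 values derived.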

[3] = molecular target: Cytochrome P450 1A2 (Homo sapiens) (UniProt P05177); experiment: p450-cyp1a2 (AID 410; calls by dose curve; also: potency is read from the fitted curve at half-maximal effect); conditions: recombinant CYP1A2, luciferin-ME demethylation, luminescence; series mostly up to 57 µM
Sequence of Cytochrome P450 1A2 (Homo sapiens) (P05177 whole entry, looked up): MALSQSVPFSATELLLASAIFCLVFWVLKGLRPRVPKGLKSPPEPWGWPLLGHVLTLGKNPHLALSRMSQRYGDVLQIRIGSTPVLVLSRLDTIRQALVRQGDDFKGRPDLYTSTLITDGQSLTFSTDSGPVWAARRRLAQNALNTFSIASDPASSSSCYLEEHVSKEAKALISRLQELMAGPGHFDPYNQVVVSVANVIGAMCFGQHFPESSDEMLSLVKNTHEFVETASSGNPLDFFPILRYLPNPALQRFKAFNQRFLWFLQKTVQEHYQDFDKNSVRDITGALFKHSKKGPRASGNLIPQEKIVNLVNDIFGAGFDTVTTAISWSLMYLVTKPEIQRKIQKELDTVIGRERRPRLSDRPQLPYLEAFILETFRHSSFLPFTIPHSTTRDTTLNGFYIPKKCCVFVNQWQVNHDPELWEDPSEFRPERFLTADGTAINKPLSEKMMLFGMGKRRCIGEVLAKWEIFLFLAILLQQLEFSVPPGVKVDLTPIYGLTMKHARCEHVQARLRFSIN
In short: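 20nM CYP1A2 with 100uM Luciferin-ME (at Km) in 100mM KPO4; compound preincubated 10 min, NADPH regeneration added, 60 min at room temperature. Luciferin quantified by luminescence after detection reagent; normalized to 57 uM furafylline.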

[4] = NFAT Signaling Pathway (AID 444; active = well fitted curve in either direction with a large enough effect, not every such curve was filed as active;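 also: carbachol stimulus at about its EC50 of 1 µM final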); conditions: Jurkat NFAT-bla M1, carbachol, beta-lactamase ratio, 5 h; at 7.69 µM (top of the series) unless noted
In short: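 Read-out: CCF4 FRET ratio (460 nm/530 nm) after 1 h RT dye loading, used for %activity and AC50 from titration series. Cells: Jurkat NFAT-β-lactamase/M1 line, treated with compound plus 1 uM carbachol for 5 h, 37 °C.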

[5] = Stat Signaling Pathway (AID 446; active = well fitted curve in either direction with a large enough effect, not every such curve was filed as active;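 also: ME-180 cervical cancer cells given 40 pM IL-6 alongside compound; SIE-controlled beta-lactamase reporter measured as 460/530 nm FRET emission ratio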); conditions: ME-180 SIE beta-lactamase reporter, IL-6 stimulated, 5 h; at 7.69 µM (top of the series) unless noted
In short: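 ME-180 cells carrying a SIE-driven beta-lactamase reporter are stimulated with 40 pM IL-6 for 5 h at 37C in the presence of compound. The 460/530 nm FRET substrate ratio is read after 2.5 h at RT. Data are normalised to 300 pM IL-6 and to 125 nM JAK inhibitor controls.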

[6] = molecular target: Glucocorticoid receptor (Homo sapiens) (UniProt P04150); experiment: GR-GFP Redistribution (AID 450;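 active = compounds whose dose series gives a full or clear partial fitted curve of increased nuclear translocation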; also: potency is read from the fitted curve at half-maximal effect); conditions: U2OS GR-GFP nuclear translocation, laser cytometry, 2 h
Sequence of Glucocorticoid receptor (Homo sapiens) (P04150 whole entry, looked up, the tested form may be a part): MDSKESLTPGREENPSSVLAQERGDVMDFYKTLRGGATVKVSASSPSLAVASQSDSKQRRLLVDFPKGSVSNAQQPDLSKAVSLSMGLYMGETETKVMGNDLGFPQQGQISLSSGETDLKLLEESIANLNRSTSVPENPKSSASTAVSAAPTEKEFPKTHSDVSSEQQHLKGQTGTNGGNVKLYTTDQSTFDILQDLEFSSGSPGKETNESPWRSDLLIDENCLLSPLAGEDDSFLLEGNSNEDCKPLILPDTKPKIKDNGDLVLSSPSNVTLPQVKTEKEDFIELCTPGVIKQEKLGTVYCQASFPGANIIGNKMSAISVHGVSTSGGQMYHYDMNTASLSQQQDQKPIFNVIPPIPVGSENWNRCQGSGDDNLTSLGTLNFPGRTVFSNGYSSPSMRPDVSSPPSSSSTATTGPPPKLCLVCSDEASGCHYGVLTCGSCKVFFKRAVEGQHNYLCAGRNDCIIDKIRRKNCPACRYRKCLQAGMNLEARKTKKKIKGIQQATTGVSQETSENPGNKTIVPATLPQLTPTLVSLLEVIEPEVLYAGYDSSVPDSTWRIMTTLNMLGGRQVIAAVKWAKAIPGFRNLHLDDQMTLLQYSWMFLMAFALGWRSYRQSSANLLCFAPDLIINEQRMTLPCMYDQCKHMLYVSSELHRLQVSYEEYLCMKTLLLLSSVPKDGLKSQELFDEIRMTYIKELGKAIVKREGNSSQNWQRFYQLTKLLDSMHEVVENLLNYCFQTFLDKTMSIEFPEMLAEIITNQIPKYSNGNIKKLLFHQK

[7] = molecular target: Glucocorticoid receptor (Homo sapiens) (UniProt P04150); experiment: GR-EFC Redistribution (AID 451; calls by dose curve; also: potency is read from the fitted curve at half-maximal effect); conditions: CHO-K1 GR-EFC translocation, beta-gal luminescence, 2 h
In short: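 Translocation of GR-ED fusion to nuclear EA restores b-gal, read by luminescence after 1 h room-temperature detection. Engineered CHO-K1 biosensor cells, 1,000/well, exposed 2 h at 37 C to titrations up to 46 uM final.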

[8] = molecular target: Mitogen-activated protein kinase 10 (Mus musculus) (UniProt Q61831); experiment: JNK3 AlphaScreen Assay (AID 530; active = well fitted curve in either direction with a large enough effect, not every such curve was filed as active;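 also: kinase came from lysate of stimulated human HepG2 cells; signal reports phosphorylation of biotinylated GST-cJun 1-79 at Ser73 with 10 µM ATP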); conditions: JNK3 lysate, c-Jun phosphorylation; series mostly up to 57.1 µM
In short: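 Compound titrations were preincubated 15 minutes at room temperature with substrate, antibody and pre-activated JNK3-containing HepG2 lysate. Reactions were started with 10 uM ATP and stopped with EDTA-containing bead buffer for AlphaScreen detection.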

[9] = molecular target: Dual specificity protein kinase CLK4 (Homo sapiens) (UniProt Q9HAZ1); experiment: qHTS Assay for Inhibitors of CDC-like Kinase 4 (Kinase-Glo Assay) (AID 1770); conditions: recombinant Clk4, Kinase-Glo ATP depletion luminescence; series mostly up to 66.7 µM; also: nearly all actives have a fitted effect of over 65% in size
Sequence of Dual specificity protein kinase CLK4 (Homo sapiens) (Q9HAZ1 whole entry, looked up): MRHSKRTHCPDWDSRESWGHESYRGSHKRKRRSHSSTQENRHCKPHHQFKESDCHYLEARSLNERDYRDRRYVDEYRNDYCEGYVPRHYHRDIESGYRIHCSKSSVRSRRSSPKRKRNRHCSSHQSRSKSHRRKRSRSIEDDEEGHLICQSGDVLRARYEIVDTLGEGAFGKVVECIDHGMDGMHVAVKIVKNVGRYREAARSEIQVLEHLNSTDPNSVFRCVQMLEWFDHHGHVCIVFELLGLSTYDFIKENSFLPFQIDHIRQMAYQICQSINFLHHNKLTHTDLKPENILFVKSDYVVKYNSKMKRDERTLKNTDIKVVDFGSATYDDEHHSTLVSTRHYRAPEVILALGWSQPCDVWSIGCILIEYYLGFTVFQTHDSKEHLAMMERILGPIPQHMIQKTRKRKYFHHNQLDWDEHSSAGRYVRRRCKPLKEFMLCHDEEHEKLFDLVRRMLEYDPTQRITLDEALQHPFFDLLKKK
In short: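 Recombinant human Clk4 (25 nM) phosphorylated RS repeat peptide (100 uM) with 1 uM ATP in Tris pH 7.5/MgCl2/EGTA/DTT/Triton buffer for 4.5 h at room temperature. Residual ATP was quantified by Kinase-Glo luciferase luminescence.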

[10] = molecular target: Dual specificity protein kinase CLK4 (Homo sapiens) (UniProt Q9HAZ1); experiment: qHTS Assay for Inhibitors of CDC-like Kinase 4 (ADP-Glo Assay) (AID 1771); conditions: recombinant CLK4, ADP-Glo luminescence; series mostly up to 80 µM; also: nearly all actives have a fitted effect of over 70% in size
In short: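 25 nM Clk4 with 100 uM RS repeat peptide and 1 uM ATP (final) in buffer with 2 mM MgCl2, 0.5 mM EGTA, 2.5 mM DTT, 0.01% Triton X-100; 1 h at room temperature; ADP-Glo luminescence for ADP formed.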

[11] = molecular target: Dual specificity protein kinase CLK4 (Homo sapiens) (UniProt Q9HAZ1); experiment: qHTS Assay for Inhibitors of CDC-like Kinase 4 (ADP-FP Assay) (AID 1795); conditions: Transcreener ADP fluorescence polarization; series mostly up to 50 µM; also: nearly all actives have a fitted effect of over 60% in size
In short: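 Recombinant human Clk4 (6.25 nM) phosphorylated RS repeat peptide (100 uM) with 1 uM ATP in Tris pH 7.5/MgCl2/EGTA/DTT/Triton buffer for one hour. ADP was quantified by Transcreener competitive fluorescence polarization against an ADP calibration curve.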

[12] = molecular target: Ubiquitin carboxyl-terminal hydrolase 1 (Homo sapiens) (UniProt O94782); experiment: Inhibitors of USP1/UAF1: Pilot qHTS (AID 504865); conditions: purified USP1/UAF1, Ub-rhodamine cleavage fluorescence; series mostly up to 54.9 µM;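 also: rhodamine fluorescence freed from ubiquitin-rhodamine substrate followed over time; top concentration of the series differs between compounds; nearly all actives have a fitted effect of over 35% in size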
Sequence of Ubiquitin carboxyl-terminal hydrolase 1 (Homo sapiens) (O94782 whole entry, looked up): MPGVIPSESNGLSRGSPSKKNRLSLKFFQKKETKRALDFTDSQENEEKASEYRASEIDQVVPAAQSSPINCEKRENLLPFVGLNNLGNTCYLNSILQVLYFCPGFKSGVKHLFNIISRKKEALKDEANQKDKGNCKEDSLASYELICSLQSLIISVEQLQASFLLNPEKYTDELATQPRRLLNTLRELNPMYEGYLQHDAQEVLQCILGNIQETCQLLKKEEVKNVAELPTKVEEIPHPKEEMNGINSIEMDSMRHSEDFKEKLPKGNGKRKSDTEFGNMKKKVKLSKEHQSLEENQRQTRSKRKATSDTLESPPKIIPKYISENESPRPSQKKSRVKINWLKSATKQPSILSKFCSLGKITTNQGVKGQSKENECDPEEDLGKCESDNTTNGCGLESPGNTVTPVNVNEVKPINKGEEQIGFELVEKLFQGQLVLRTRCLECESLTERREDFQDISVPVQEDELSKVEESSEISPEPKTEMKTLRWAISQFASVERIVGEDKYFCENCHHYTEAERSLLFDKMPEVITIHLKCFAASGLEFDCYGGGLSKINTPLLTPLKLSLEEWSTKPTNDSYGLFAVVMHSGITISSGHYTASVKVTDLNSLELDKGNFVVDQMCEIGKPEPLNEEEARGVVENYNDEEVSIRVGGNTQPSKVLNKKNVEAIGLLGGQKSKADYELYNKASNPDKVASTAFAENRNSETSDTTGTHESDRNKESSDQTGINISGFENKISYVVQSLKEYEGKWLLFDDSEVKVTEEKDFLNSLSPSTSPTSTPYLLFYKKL
In short: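 USP1/UAF1 complex (1nM) preincubated with compound 15 min at room temperature, then Ub-Rho substrate (150nM final) added. Fluorescence read kinetically at 480/540 nm, 6 reads every 60 seconds. Buffer: 50mM HEPES pH 7.8, 0.5mM EDTA, 0.1 mg/ml BSA, 1mM TCEP, 0.01% Tween-20.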

[13] = Primary qHTS for small molecule stabilizers of the endoplasmic reticulum resident proteome: Secreted ER Calcium Modulated Protein (SERCaMP) assay (AID 1508630); conditions: SH-SY5Y GLuc-SERCaMP (Gaussia luciferase released on ER calcium loss) secretion, thapsigargin, luminescence; series mostly up to 38.4 µM
In short: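 GLuc-SERCaMP-expressing SH-SY5Y cells, pretreated 16 h with compound, are challenged with thapsigargin to empty ER calcium stores; after 4 h, coelenterazine is added directly to the medium and luminescence is imaged.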

[14] = molecular target: 3',5'-cyclic-AMP phosphodiesterase 4B (Homo sapiens) (UniProt Q07343); experiment: qHTS Assay for Inhibitors of PDE-IV (AID 607; active = well fitted activation curve with a large enough effect in the main read-out, with a control signal flat, not every such curve was filed as active); conditions: HEK293 ACTOne CNG channel cells, membrane potential fluorescence; series mostly up to 22.9 µM
Sequence of 3',5'-cyclic-AMP phosphodiesterase 4B (Homo sapiens) (Q07343 whole entry, looked up): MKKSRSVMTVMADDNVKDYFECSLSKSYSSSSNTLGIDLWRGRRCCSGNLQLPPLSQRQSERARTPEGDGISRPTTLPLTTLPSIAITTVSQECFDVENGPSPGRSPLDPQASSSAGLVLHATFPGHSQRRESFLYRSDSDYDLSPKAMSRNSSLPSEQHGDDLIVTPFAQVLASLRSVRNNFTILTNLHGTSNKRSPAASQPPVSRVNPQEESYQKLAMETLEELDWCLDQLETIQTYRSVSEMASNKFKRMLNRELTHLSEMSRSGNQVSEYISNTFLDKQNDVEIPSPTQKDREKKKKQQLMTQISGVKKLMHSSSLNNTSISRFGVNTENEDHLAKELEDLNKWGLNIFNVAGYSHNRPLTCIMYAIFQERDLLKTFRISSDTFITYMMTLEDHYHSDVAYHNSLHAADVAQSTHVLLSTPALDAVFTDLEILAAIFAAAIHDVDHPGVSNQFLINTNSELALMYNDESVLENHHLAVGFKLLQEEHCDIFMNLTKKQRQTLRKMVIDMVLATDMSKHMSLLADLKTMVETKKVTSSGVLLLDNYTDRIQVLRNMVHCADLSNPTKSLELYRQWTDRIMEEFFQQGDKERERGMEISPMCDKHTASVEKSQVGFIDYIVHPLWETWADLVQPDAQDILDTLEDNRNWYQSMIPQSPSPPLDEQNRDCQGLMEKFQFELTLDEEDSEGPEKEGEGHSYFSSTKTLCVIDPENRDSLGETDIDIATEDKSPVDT
In short: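 HEK293 ACTOne cells with CNG channel (1000/well), endogenous PDE4; membrane potential dye, compounds up to 22.9 uM final. Fluorescence Ex 535/Em 590; RO 20-1724 (100 uM final) as reference.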

Compound	Potency [1] [µM]	activity change, negative = inhibition [2] [%]	Potency [3]	activity change, negative = inhibition [4] [%]	activity, negative = inhibition [5] [%]	Potency [6] [µM]	Potency [7] [µM]	Potency [8]	Potency [9]	Potency [10]	Potency [11]	Potency [12]	outcome [13]	Potency [14]
Cn1c(=O)c(-c2ccccc2)nc2cnc(Nc3ccccc3)nc21	> 11.4	6.58	15.8 µM (active)	-7.03	8.87	> 9.22	> 46	inactive	inactive	inactive	inactive	inactive	inactive	
COc1ccc(-n2c(=O)c(-c3ccc(F)cc3)nc3cncnc32)cc1	> 11.4	7.36	inactive	-20	6.09	> 9.22	> 46	inactive	inactive	inactive	inactive	inactive	inactive	inactive
COc1ncc2nc(-c3ccc(F)cc3)c(=O)n(CCc3ccccc3)c2n1	> 11.4	-6.05	0.398 µM (active)	-8.98	-5.82	> 9.22	> 46	inactive	inactive	inactive	inactive	inactive	inactive	inactive
CN(C)C(=O)c1ccc(-c2nccc(N(C)Cc3ccco3)n2)cc1	> 11.4	-6.22	12.6 µM (active)	-2.09	4.76	> 46	> 46	inactive	inactive	inactive	inactive	inactive	inactive	inactive
CN(C)c1ncc2nc(-c3ccc(Cl)cc3)c(=O)n(C[C@H]3CCCO3)c2n1	> 11.4	9.11	3.98 µM (active)	21.9	11.6	> 9.22	> 46	inactive	inactive	inactive	inactive	inactive	inactive	inactive
Cn1c(=O)c(-c2ccc(Cl)cc2)nc2cnc(OCc3ccccc3)nc21	> 11.4	-12.6	0.794 µM (active)	-7.07	-4.02	> 9.22	> 46	inactive	inactive	inactive	inactive	inactive	inactive	inactive
